Assay outcomes as filed in PubChem.
Most compounds without a hit are left out; they make up all but 21% or so of the library.
Cycloheximide cs = counter-screen hit for Shiga toxin inhibitors, cycloheximide; max response, %; cell reporter, cycloheximide protein synthesis inhibition counterscreen; 300,000 tested, 12% active; in the data active means max response mostly above about 13%, no sharp cut-off; inactive means mostly below about 14%; further: read at 38.3 µM for the half of the compounds with a filed dose; 0% is about no effect
Pf growth 48h = P. falciparum growth inhibition at 48 hours (one generation); 310,000 tested, 5.9% active; P. falciparum luciferase growth in erythrocytes, 48 h; Potency, µM (highest dose often 28.7 µM), for inactives: at the top dose activity change, negative = inhibition, most hits filed as inhibitors; further: potency means the concentration at half of the fitted maximal effect; on the % scale 0 is the no-effect control and ±100 the full control effect
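Read-out is firefly luciferase luminescence from an integrated reporter in P. falciparum, so falling signal marks reduced parasite growth. Infected erythrocytes were at 2% hematocrit and 0.1% parasitemia (final) in Albumax-supplemented RPMI 1640.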
Shiga inhibitor = Shiga toxin inhibition; 290,000 tested, 9.2% active; inhibition, % at 38.7 µM; Vero cells, Shiga toxin protein synthesis inhibition reporter; in the data active means inhibition mostly above about 28%, no sharp cut-off; inactive means mostly below about 43%; further: 0% is about no effect
AMA1 RON2 block = AMA1-RON2 (P. falciparum) interaction inhibition; 360,000 tested, 0.2% active; AlphaScreen AMA1-biotinylated RON2 peptide binding; Potency, µM (highest dose often 58.2 µM), inactives show at the top dose activity change, negative = inhibition, actives largely listed as inhibitors; AID 720542;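 further: potency means the concentration at half of the fitted maximal effect; 0% = vehicle wells and -100% = peptide control; nearly all actives have a fitted effect of over 45% in size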
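AMA1 (3D7) with his tag at 25 nM final met compounds first, then biotinylated RON2 peptide at 25 nM; detection used donor plus acceptor beads, 10 µg/mL apiece, read by AlphaScreen after 30 min at room temperature.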
Pf growth 96h = inhibits malaria parasite growth, 96 h | Potency, µM (series often up to 28.7 µM), without a hit: at the top dose activity change, negative = inhibition, most hits filed as inhibitors | 320,000 tested, 6.9% active | P. falciparum luciferase reporter growth, 96 h; further: potency means the concentration at half of the fitted maximal effect; on the % scale 0 is the no-effect control and ±100 the full control effect
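Luminescence readout: decreased luciferase signal marks inhibited growth of reporter-expressing P. falciparum in infected red cells (2% hematocrit, 0.05% parasitemia final), exposed to compound two generations (96 h, 37 C, 5% CO2).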
HCV inhibitor = blocks hepatitis C virus; Huh7.5.1 HCVcc-Cre infection, luciferase reporter, 44 h; Potency, µM (series often up to 41.8 µM), without a hit: top-dose activity change, negative = inhibition, hits mostly inhibitors; 340,000 tested, 3.4% active; further: potency means the concentration at half of the fitted maximal effect; on the % scale 0 is the no-effect control and ±100 the full control effect
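Antiviral activity was scored by luciferase reporter output from cells infected with HCVcc-Cre (~0.5 moi) in presence of compound, 44 h infection period, cells seeded 1,000/well 4 h prior.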
Active calls of the source: *; ? = inconclusive; · = no result given; [ ] = dose if it differs, or a comment. Unless noted, the call rests on the fitted dose curve; in most records, active means well fitted curve in the direction sought with a large enough effect; inconclusive means small, poorly fitted or top-dose-only effect, or another doubt; inactive means no such curve, though single readings can be large; an effect the other way counts as inactive or inconclusive.

SMILES	Cycloheximide cs	Pf growth 48h	Shiga inhibitor	AMA1 RON2 block	Pf growth 96h	HCV inhibitor
O=C(Nc1cccc(S(=O)(=O)N2CCOCC2)c1)C1COc2ccccc2O1 (stereo unspecified)	·	1%	·	2%	42%	?
CCN(CC)CCCNC(=S)N(CCO)Cc1cc2cc3c(cc2[nH]c1=O)OCCO3	1	21%	-3	0%	?	7%
CCOC(=O)C1=C(C)N=c2s/c(=C/c3ccc(OCC(=O)O)cc3)c(=O)n2C1c1ccc(OC)cc1OC (stereo unspecified)	-1	0.47µM*	·	-3%	1.2µM*	22%
COc1cccc(C(=O)N2CCN(c3ncccn3)CC2)c1	-3	6%	-6	-3%	0%	4%
Cc1ccccc1C(=O)N=c1sccn1C	13*	·	46	25%	60%	-9%
CN1CCN(CCOCCOc2ccc(Br)cc2Cl)CC1	9	-28%	1	?	143%	?
Cc1ccc(C2=C(CC(=O)O)C(=O)CC2)cc1	-4	22%	19	-6%	4.7µM*	16%
Cc1ccc(CNC(=O)C2CCC(=O)N(CCc3ccccc3)C2)s1 (stereo unspecified)	54*	?	34	1%	?	21%
COc1cccc(NC(=O)c2ccncc2)c1	3	45%	38	10%	19%	-7%
O=C(CCl)N(c1ccccc1)c1c[nH]c2ccccc12	3	1.7µM*	16	0%	1.2µM*	1.3µM*
Cc1ccc(CNS(=O)(=O)c2ccc(-n3cccn3)cc2)cc1	·	·	·	-2%	·	·
OC[C@@H]1CN(Cc2ccc(Cl)cc2)C[C@H](n2cnc3c(Nc4ccccc4)ncnc32)O1	·	·	·	-7%	·	·
O=Cc1ccc(OCC(=O)Nc2ccccc2C(F)(F)F)cc1	25*	18%	0	7%	-1%	19%
N=c1n(CCO)c2ccccc2n1Cc1ccc(Cl)cc1	-2	·	-13	2%	-13%	-19%
O=C1CCC(C(=O)N2CCSCC2)CN1CCc1cccc(F)c1 (stereo unspecified)	15*	6%	16	7%	7%	13%
Nc1nc(Nc2ccccc2F)nc(N2CCCC2)c1[N+](=O)[O-]	51*	100%	107*	-2%	127%	8.9µM*
CN(C(=O)N1CCN(S(=O)(=O)c2ccccc2)CC1)c1ccccc1	1	9%[5.75 µM]	-6	-2%	232%	13%
N[C@@H](Cc1cc(CP(=O)(O)O)cc(-c2ccccc2Cl)c1)C(=O)O	6	·	24	·	·	·
COCCCn1c(=O)c2sccc2n2c(CCCC(=O)NCc3ccc(OC)cc3)nnc12	1	-6%	-1	5%	?	11%
COc1cccc2sc(N3CCN(C(=O)c4ccco4)CC3)nc12	·	9.3µM*	·	-15%	?	-16%
CC(=O)CC1OC(=O)C(Br)=C1NCc1ccccc1 (stereo unspecified)	22*	-2%	29	-3%	7.4µM*	?
O=C(/C=C\N1CCOCC1)c1ccc(Br)cc1	27*	32%	34*	9%	?	4%
COc1cc(C(=O)Nc2cc3c(cc2N2CCCCC2)n(C)c(=O)n3C)cc(OC)c1OC	8	?	-2	-4%	?	?
CC1=C(CC/C(C)=N/NC(N)=S)C(C)(C)CCC1	1	?	7	44%	-22%	25µM*
O=C(O)c1cc(-c2ccc(Cl)cc2)n(-c2cccc(Cl)c2)n1	-1	-4%	-6	12%	50%	-3%
CNc1nc(Nc2ccc(C)c(Cl)c2)c2cnn(C)c2n1	12	2%	-4	13%	0%	?
CCc1ccc(NC(=O)N(C2CCC(C)CC2)C2CCN(C(C)=O)CC2)cc1 (stereo unspecified)	31*	-3%	67*	24%	?	-9%
COc1ccc(-n2c(SCC(N)=O)nnc2-c2ccc(NS(=O)(=O)c3ccc(C)cc3)cc2)cc1	-3	·	-11	2%	10µM*	10%
O=C(CN1CCCCCC1)N/N=C/c1cccc(Cl)c1Cl	24*	37%	105*	4%[11.6 µM]	0%	-5%
C[C@@H]1CN([C@@H](C)CO)C(=O)c2ccccc2-c2ccccc2CO[C@@H]1CN(C)S(=O)(=O)c1ccc(C(F)(F)F)cc1	·	·	·	-2%	·	·
